# Bioassay records as filed in PubChem.
# ALR H2O2 inh – blocks human ALR sulfhydryl oxidase activity | P55789 | inhibition, % (concentration not given with the values) | purified ALR, DTT oxidation, H2O2 HRP-luminol luminescence | AID 485317 | actives 3.8% (n = 290,000);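 active = mean replicate inhibition above about 79%, with every replicate also reaching it, limit read from the data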
# HDAC3 inhib – human HDAC3 inhibition; O15379; AID 2718; actives 0.15% (n = 320,000); inhibition, % at 8.3 µM; recombinant HDAC3, fluorogenic peptide/trypsin coupled, fluorescence; in the data active = inhibition above about 26%, passing the limit was not always enough
# Rtt109 HAT inh – inhibitors of Candida albicans Rtt109/Vps75 histone acetyltransferase | Q5AAJ8 | purified Rtt109/Vps75, ThioGlo CoA-SH fluorescence, 4 h | inhibition, % at 34.9 µM | actives 0.16% (n = 330,000) | AID 540336;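 active = inhibition of at least 50% in every replicate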
# GRK2 aptamer HTS – human GRK2 inhibition via aptamer displacement; bead flow cytometry, FAM-aptamer displacement from GRK2; inhibition of aptamer binding, % at 10 µM; actives 0.59% (n = 330,000);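 active = inhibition of aptamer binding above 40%, roughly 3 SD of noise, on plates passing a quality check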;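 note: median bead fluorescence of bound FAM aptamer so fluorescent compounds give negative values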
# Target sequence (P25098 whole entry, looked up): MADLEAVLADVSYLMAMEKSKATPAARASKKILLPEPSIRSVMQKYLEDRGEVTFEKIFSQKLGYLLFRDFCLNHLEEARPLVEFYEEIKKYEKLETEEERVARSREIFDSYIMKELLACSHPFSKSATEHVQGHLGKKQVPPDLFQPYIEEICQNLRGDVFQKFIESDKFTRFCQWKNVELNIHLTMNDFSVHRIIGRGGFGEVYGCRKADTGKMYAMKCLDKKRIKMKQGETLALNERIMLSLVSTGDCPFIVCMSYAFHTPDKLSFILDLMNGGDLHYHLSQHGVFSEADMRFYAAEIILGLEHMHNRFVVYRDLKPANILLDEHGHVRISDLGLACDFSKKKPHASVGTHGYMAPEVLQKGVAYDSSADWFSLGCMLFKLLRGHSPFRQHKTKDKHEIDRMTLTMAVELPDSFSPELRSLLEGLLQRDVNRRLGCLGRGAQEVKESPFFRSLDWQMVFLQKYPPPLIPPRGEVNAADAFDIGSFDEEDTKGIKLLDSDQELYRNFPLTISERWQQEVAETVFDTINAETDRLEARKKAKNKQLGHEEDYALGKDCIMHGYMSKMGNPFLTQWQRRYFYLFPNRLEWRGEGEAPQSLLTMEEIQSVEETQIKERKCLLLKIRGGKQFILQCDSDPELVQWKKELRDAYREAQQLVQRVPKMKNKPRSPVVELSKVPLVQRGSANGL
# Rce1 inhib – blocks yeast Ras-converting enzyme; calls only; yeast membranes, quenched prenylated peptide cleavage fluorescence; AID 2563; actives 0.27% (n = 290,000);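 active = fall in fluorescence gain of 50% or more versus controls, with final raw signal at or below 3038400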;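 note: plate controls were neutral control wells for no effect and wells lacking membranes for full effect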
# Efflux pump mplx – blocks antifungal efflux pumps in multiplex yeast assay. S. cerevisiae Candida pump triplex, Nile Red efflux. inhibition, % at 10 µM. actives 0.44% (n = 330,000);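 active = plate passing quality check with inhibition over a set limit, or well fluorescence over plate mean plus 4 SD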;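 note: Nile Red retained in pooled yeast measured as flow cytometry median fluorescence; 0% = buffer negative control and 100% = Enniatin B positive control; higher means more Nile Red kept so more efflux inhibition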
# The depositor's hits bear a star; i = inactive; x = not tested or not shown; + = active, no number. This is a sample that favours compounds with a hit; in the whole collection about 4.5% have one here.
SMILES,ALR H2O2 inh,HDAC3 inhib,Rtt109 HAT inh,GRK2 aptamer HTS,Rce1 inhib,Efflux pump mplx
CCCCC/C(=N\NC(=O)CCC(=O)NCc1ccccc1)c1ccccc1,0.7,-1.6,-4.7,0.0,i,0.3
COC(=O)c1ccc(-c2nc3cc(N)ccc3o2)cc1,95.2*,-1.9,-1.6,1.0,i,0.0
Cc1ccc(Nc2c(F)c(F)c(F)c(F)c2C(=O)O)cc1,87.3*,-2.1,6.3,4.0,i,0.0
CN(C)CCNC(=O)Cn1c(=O)c2cccn2c2ccc(F)cc21,-6.1,13.3,-1.0,0.0,i,0.2
CCOc1ccc2ccccc2c1/C=N/NC(=O)c1cc(C)[nH]n1,x,2.4,8.0,4.0,i,-0.1
Cc1ccc(S(=O)(=O)N2[C@@H](c3cccc(Cl)c3)C(C(=O)O)=CC[C@H]2c2ccc3c(c2)OCO3)cc1,-8.1,9.7,5.1,3.0,x,-0.1
CC(=O)Nc1ccc(SCC(=O)N(CCC#N)c2cc(C)cc(C)c2)cc1,98.2*,1.5,2.5,0.0,x,-0.1
CCN=c1scc(C)n1/N=C/c1ccc(O)c(O)c1O,99.2*,7.4,1.3,0.0,i,-0.1
O=C(c1ccccc1)C(Nc1cccc([N+](=O)[O-])c1)c1ccccc1 (stereo not drawn),x,x,6.7,x,x,x
Cc1ccc(N2CC(C(=O)OCC(=O)Nc3ccc(Cl)cc3)CC2=O)cc1 (stereo not drawn),9.2,10.2,-3.8,1.0,x,-0.1
Cc1sc(NC(=O)CSC2=NCCS2)nc1-c1ccccc1,98.7*,1.2,8.4,1.0,i,-0.1
CCC(Oc1ccccc1)C(=O)Nc1ccccc1N1CCCC1 (stereo not drawn),31.9,8.4,15.0,0.0,i,0.1
FC(F)(F)c1cnc(NNC(=S)Nc2ccc(Cl)cc2)c(Cl)c1,97.9*,3.3,2.0,1.0,i,-0.2
C=CCn1c(SCC(=O)N(CC)c2c(N)n(Cc3ccccc3)c(=O)[nH]c2=O)nnc1-c1ccccc1OC,x,x,8.0,x,x,x
CCOC(=O)c1cnc(SCCN2CCOCC2)nc1N,-2.7,-4.2,-3.1,5.0,i,0.3
O=C(COc1ccc(Br)cc1)NNC(=O)c1cc(S(=O)(=O)N2CCOCC2)ccc1Cl,x,x,-0.2,x,x,x
CCOC(=O)C1CCN(c2c(NCc3ccc(C(=O)Nc4ccc(C)cc4)cc3)c(=O)c2=O)CC1,45.4,6.2,-4.1,2.0,i,0.0
OC(COCc1ccccc1)CN1CCN(c2ccccc2)CC1 (stereo not drawn),82.2*,-2.7,-0.7,0.0,i,0.1
CCN1CCN(C(=O)CS(=O)Cc2nc(-c3ccc(OC)cc3)oc2C)CC1 (stereo not drawn),99.0*,-7.2,-2.4,3.0,i,0.0
CSC1=NSC2=NC(=O)/C(=C\c3coc4ccccc4c3=O)C(=N)N12,97.4*,-1.9,-5.1,4.0,x,0.0
Cc1cccc(-n2c(C)n[nH]c2=S)c1C,77.1*,9.2,3.8,0.0,i,0.1
C=C(C)C(=O)Oc1ccc(N2C(=O)[C@@H]3C4C=CC(C4)[C@@H]3C2=O)cc1,-7.5,9.1,3.4,0.0,i,0.5
CCN(CC)Cc1cc(C(=O)O)c(C)o1,-16.0,1.2,-4.2,1.0,i,0.1
CCn1c(CSc2nccn2C)nc2cc(C(=O)O)ccc21,97.8*,-1.6,-17.5,0.0,i,0.2
COC(=O)C1=C(Nc2cc(Cl)cc(Cl)c2)CSC1,99.0*,-2.0,x,2.0,i,0.4
SMILES,ALR H2O2 inh,HDAC3 inhib,Rtt109 HAT inh,GRK2 aptamer HTS,Rce1 inhib,Efflux pump mplx
Cn1nccc1C(=O)Nc1cc(Cl)ccc1Cl,-6.4,-2.3,x,1.0,i,0.0
N=C1/C(=C\c2ccc(SCc3ccccc3)o2)C(=O)N=C2SC(CC(=O)N3CCOCC3)=NN12,98.3*,4.7,1.6,4.0,i,-0.2
C#CCOC(=O)c1ccccc1C(=O)OCC#C,-1.6,-3.3,-7.8,1.0,x,0.0
O=C(CSc1nnnn1-c1ccc(Cl)cc1)NC1CCS(=O)(=O)C1 (stereo not drawn),-0.4,-2.7,-6.9,0.0,x,0.0
CCOc1cc(/C=N/Nc2ncc(C)c(=O)[nH]2)ccc1O,99.7*,9.0,-16.4,3.0,i,0.6
Cc1nc(SC(C(=O)c2ccccc2)c2ccccc2)nc2ccccc12 (stereo not drawn),x,-2.5,-14.4,0.0,+,0.0
Cc1ccc(C(=O)NCCCN2CCOCC2)c(Cl)c1,-2.8,-0.6,-12.0,0.0,i,0.0
COc1ccc(OC)c(CNC(=O)c2nn(C)c3c2CS(=O)(=O)c2ccccc2-3)c1,-3.6,0.6,-5.5,0.0,i,0.3
CCCN(CC1CCCO1)C(=O)CCc1nnc(-c2cc(C)on2)o1 (stereo not drawn),7.5,0.8,1.5,0.0,i,-0.1
CC(=O)Nc1ccc(SCC(=O)Nc2oc(C)c3c(C)n[nH]c(=O)c23)cc1,98.7*,8.9,14.0,1.0,i,0.0
CC1(C2CC2)NC(=O)N(CC(=O)Nc2ccc(C(F)(F)F)cc2)C1=O (stereo not drawn),x,8.3,4.1,0.0,x,0.1
COc1ccc(NC2CS(=O)(=O)CC2NCc2ccco2)cc1 (stereo not drawn),98.7*,11.3,6.4,2.0,i,0.0
Cc1cccc(N2CCN(C(=O)C3CCN(S(=O)(=O)c4c(C)noc4C)CC3)CC2C)c1 (stereo not drawn),97.7*,6.3,-1.7,1.0,i,-0.1
O=C(CSc1ccccc1C(=O)N1CCN(c2ccc([N+](=O)[O-])cc2)CC1)N1CCCC1,10.6,9.0,1.3,0.0,x,0.0
Cc1cc(C(=O)N/N=C/c2c3ccccc3cc3ccccc23)n[nH]1,x,2.3,1.2,0.0,+,-0.1
CC(C)C(NC(=O)OCc1ccccc1)C(=O)NC(Cc1ccc(O)cc1)C(=O)O (stereo not drawn),-4.3,-5.4,-16.4,1.0,i,-0.5
COc1ccc(CN(C)C(=O)COC(=O)c2cc([N+](=O)[O-])ccc2N2CCCC2)c(OC)c1OC,2.2,-2.1,20.6,1.0,x,-0.5
CCOc1cc(CNc2ccc3[nH]c(=O)[nH]c3c2)ccc1OCC(=O)NC(C)(C)C,91.3*,-32.7,-7.0,0.0,i,-0.1
CCCOc1cccc(C(=O)N/N=C/c2coc3ccccc3c2=O)c1,96.9*,9.7,-0.4,3.0,i,0.0
O=C(CNC(=O)c1ccccn1)N/N=C/c1ccc2c(c1)OCO2,71.9,0.4,-5.2,0.0,i,-0.1
COc1cccc(CC(=O)OCC(=O)Nc2c(C)nn(-c3ccccc3)c2C)c1,x,x,-8.9,x,x,x
Cc1ccn2cc(-c3cccc(S(=O)(=O)N4CC(C)OC(C)C4)c3)nc2c1 (stereo not drawn),97.1*,9.1,6.9,4.0,i,0.1
COc1ccc(CC(=O)N/N=C(\C)CC(=O)Nc2ccc3c(c2)OCCO3)cc1,x,0.9,3.6,1.0,i,0.1
O=c1cc(CO)oc(CN2CCN(c3ccccc3)CC2)c1O,98.1*,4.8,-0.6,0.0,i,0.0
S=C1NC2(CCCCC2)NN1c1ccccc1,98.2*,-2.9,11.8,0.0,i,0.0
